Laboratory results from PubChem BioAssay (NCI).
The panel holds about 79,000 compounds, 15% with a hit somewhere; the sample as a whole holds those more often. The source made the active and inactive calls. Rule as the data show it: active = growth inhibition above about 70%; inactive = the rest.

Experiments:
[1] = NCI Yeast Anticancer Drug Screen. Data for the rad50 strain (AID 155);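 also: 0% = growth of vehicle-only cultures of the same strain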; conditions: S. cerevisiae rad50 strain growth inhibition; at 50.0 µM; stronger effect = higher value
How it was run: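 Growth of the mutant yeast was measured after compound exposure and referenced to vehicle-treated cultures.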

[2] = NCI Yeast Anticancer Drug Screen. Data for the mec2-1 strain (AID 157); conditions: S. cerevisiae mec2-1 strain, at 50.0 µM, stronger effect = higher value
How it was run: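 Each compound was tested on mec2-1 yeast, a strain altered in DNA damage repair or cell cycle control. Growth inhibition is reported relative to vehicle.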

[3] = NCI Yeast Anticancer Drug Screen. Data for the sgs1 mgt1 strain (AID 161);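 also: 0% = growth of cultures given vehicle only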; conditions: S. cerevisiae sgs1 mgt1 strain, at 50.0 µM, stronger effect = higher value
How it was run: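 Inhibition of yeast growth, normalised to vehicle-treated controls, is reported for a strain bearing genetic alterations in DNA damage repair.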

[4] = NCI Yeast Anticancer Drug Screen. Data for the cln2 rad14 strain (AID 165);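 also: 0% = growth equal to vehicle treated cultures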; conditions: S. cerevisiae cln2 rad14 strain, at 50.0 µM, stronger effect = higher value
How it was run: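 Test compounds were added to cln2 rad14 yeast cultures; inhibition of growth was then determined by comparison with vehicle treatment.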

[5] = NCI Yeast Anticancer Drug Screen. Data for the bub3 strain (AID 167); conditions: S. cerevisiae bub3 mutant strain, at 50.0 µM, stronger effect = higher value
How it was run: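 Whole-cell yeast assay. The mutant strain was incubated with compounds, and growth inhibition was determined by comparison with vehicle-treated cells.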

[6] = NCI Yeast Anticancer Drug Screen. Data for the mlh1 rad18 strain (AID 175); conditions: S. cerevisiae mlh1 rad18 strain growth inhibition; at 50.0 µM; stronger effect = higher value
How it was run: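 Inhibition values reflect reduced growth of mutant yeast versus vehicle-treated controls following compound exposure; the mutations affect DNA damage repair.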

Measured: growth inhibition

Cc1cc(=O)c2cc([N+](=O)[O-])ccc2[nH]1
inactive: [1] 6.05% | [2] 6.35% | [3] -9.7% | [4] -5.95% | [5] 5.85% | [6] -2.65%

CCOC(=O)CC1(O)Oc2cc3c(cc2C(c2cc(OC)c(OC)c(OC)c2)C1C(=O)OCC)OCO3 (configuration not stated)
inactive: [1] -0.75% | [2] -5.9% | [3] -21.6% | [4] -0.55% | [5] -1.45% | [6] 10.2%

CCC/C=C1\CCC(CN(C)C)C1=O (configuration not stated)
inactive: [1] -9.8% | [2] 7.85% | [3] 18.6% | [4] -1.4% | [5] -11.9% | [6] 15.1%

CN1C(=O)C(=O)n2c(cc3ccccc32)C1=O
inactive: [1] 1.15% | [2] 6.15% | [3] 7.25% | [4] 6.2% | [5] -0.25% | [6] -13.1%

O=C(NC1CCCCC1)Oc1ccc(-c2ccccc2)cc1Cl
active: [1] 98.7% | [2] 99.3% | [3] 98.3% | [4] 98.2% | [5] 99% | [6] 99.1%

CC1=CC2=NC(=O)C(c3ccccc3)C(=O)N2C=C1 (configuration not stated)
inactive: [1] -1.05% | [2] -27.4% | [3] -9.95% | [4] 12.8% | [5] 7.5% | [6] -19.8%

COC1(c2ccccc2)N=C(c2ccc([N+](=O)[O-])cc2)OC1(C)C (configuration not stated)
inactive: [1] 4% | [2] 1.7% | [3] 6.1% | [4] 38% | [5] -4.85% | [6] -4.8%

CCCOc1ccc(C(N)=S)c2ccccc12
inactive: [1] -0.25% | [2] 1.1% | [3] 8.45% | [4] -28.2% | [5] 20.2% | [6] 12.3%

CC(=O)OCC1(C)C(O)CCC2(C)C1CCC1CC3CC12CCC3(O)CO (configuration not stated)
inactive: [1] 12.2% | [2] -26% | [3] 13.8% | [4] 2.95% | [5] -23.4% | [6] 7.9%

Cc1c(C)c(C)c(S(=O)(=O)NCCNS(=O)(=O)c2c(C)c(C)c(C)c(C)c2C)c(C)c1C
inactive: [1] 5.7% | [2] -16.4% | [3] -0.7% | [4] 15.3% | [5] -2.5% | [6] 1.7%

CCN(CC)c1ccc(N=Nc2nc(Cl)c(/C=C3\C(=O)c4ccccc4C3=C(C#N)C#N)s2)c(NC(C)=O)c1
inactive: [1] 18% | [2] 5.1% | [3] 14.2% | [4] -38.6% | [5] -12.8% | [6] -17.6%

CC(C)(CCCOc1ccccc1)/C(=N/O)c1ccccc1
inactive: [1] 14.1% | [2] 5.6% | [3] -14.9% | [4] 21.6% | [5] 11.6% | [6] -14.5%

COC/N=C(\NC#N)NCOC
inactive: [1] 20.5% | [2] -1% | [3] 9.5% | [4] 14% | [5] -11.7% | [6] 23.2%

CC(=O)OCC1OC(n2c(C)c(C(C)=O)c(-c3cccc4ccccc34)c(C#N)c2=S)C(OC(C)=O)C(OC(C)=O)C1OC(C)=O (configuration not stated)
inactive: [1] 25.1% | [2] 22.4% | [3] 48% | [4] 22.1% | [5] 32.3% | [6] 33.9%

COc1ccc(C2C3=C(CCCC3=O)N(c3ccccc3)C3=C2C(=O)CCC3)cc1
inactive: [1] -67% | [2] -18.4% | [3] 3.3% | [4] 19.9% | [5] 7.4% | [6] -27.5%

C=CCNC(=S)Nc1cccc(C(C)OC(=O)NC(C)(C)C)c1 (configuration not stated)
inactive: [1] 1.2% | [2] 30.9% | [3] 36.2% | [4] -5.8% | [5] 33.8% | [6] 20.6%

COc1ccc(C(=O)Nc2c(N)ncnc2N)cc1
inactive: [1] 16.8% | [3] 35.1% | [4] -3.6% | [5] 16.5% | [6] 15.1%
active: [2] 73.7%

CCc1ccc(CC(=S)N2CCOCC2)cc1
inactive: [1] 4.2% | [2] 1.45% | [3] 5.55% | [4] -1.7% | [5] -15.9% | [6] -3.9%

COc1c(Cl)cc(Cl)c(C)c1C(C)C(=O)O (configuration not stated)
inactive: [1] 21.4% | [2] 5.85% | [3] 2.6% | [4] 16.3% | [5] 25.5% | [6] 10.9%

COCCNC(=O)C(C)O (configuration not stated)
inactive: [1] 1.7% | [2] 3.95% | [3] -4.9% | [4] 19.2% | [5] 17.1% | [6] 6.15%

CN(C)CCSCC(=O)N1c2ccccc2Sc2ccccc21
inactive: [1] -7.7% | [2] -8.5% | [3] -5.8% | [4] -41.2% | [5] 3% | [6] -4.8%

COc1ccc(S(=O)(=O)O)cc1N
inactive: [1] -21.2% | [2] -15.9% | [3] -13.5% | [4] -5.15% | [5] -11.9% | [6] -3.95%

Cc1ccc2c(c1)C(O)(CC(=O)c1ccccc1)C(=O)N2 (configuration not stated)
inactive: [1] 35.4% | [2] 0.55% | [3] 7% | [4] -47.9% | [5] -6.6% | [6] 1.35%

COC(=O)C(C(=O)C(=O)Nc1cccc([N+](=O)[O-])c1)c1nc2ccc([N+](=O)[O-])cc2[nH]c1=O (configuration not stated)
inactive: [1] 37.6% | [2] 17.6% | [3] -10.2% | [4] -37.8% | [5] 9.2% | [6] 46.5%

CCC1CNCCC1CC(=O)O (configuration not stated)
inactive: [1] 7.95% | [2] -12.8% | [3] -2.05% | [4] 24.8% | [5] -1.2% | [6] -22.2%

c1ccc(CCNCc2ccc(CNCCc3ccccc3)cc2)cc1
inactive: [1] -5.75% | [2] -23.9% | [3] -12.2% | [4] 5.05% | [5] -0.25% | [6] 3.45%

c1ccc2c(c1)Cc1c-2n[nH]c1-c1[nH]nc2c1Cc1ccccc1-2
inactive: [1] 26.6% | [2] 8.85% | [3] 34.8% | [4] 22.3% | [5] 16% | [6] 55.2%

CCCOC(=O)c1ccnc(C(=O)OCCC)c1
inactive: [1] 4.85% | [2] 4.85% | [3] -1.2% | [4] -16.2% | [5] -9.9% | [6] -13.6%

CCC(O)(c1ccc(OC)cc1)C(c1ccccc1)c1ccccn1 (configuration not stated)
inactive: [1] -1.3% | [2] -8.8% | [3] 6.5% | [4] -16.5% | [5] 2.8% | [6] -0.65%

CCCSc1nc2c(=O)n(C)c(=O)[nH]c2n1C
inactive: [1] -10.2% | [2] -1.8% | [3] -6.95% | [4] -36.3% | [5] -12.2% | [6] -3.55%

COc1ccc2c(c1)C[N+](C)(C)[B-]O2
inactive: [1] -1.6% | [2] -1.55% | [3] 5.45% | [4] -8.65% | [5] 2.1% | [6] 6.75%

O=C(Nc1cc([N+](=O)[O-])cc2c1[nH]c(=O)c1ccccc12)C(F)(F)F
inactive: [1] 26.2% | [2] -2.8% | [3] 10.8% | [4] -41.2% | [5] -7.4% | [6] -0.25%

C=CCNC(=O)C(=O)NCC=C
inactive: [1] 3.65% | [2] -16.2% | [3] -11.2% | [4] -24.6% | [5] -8.25% | [6] 2.1%

COC(=O)C(CC(=O)[C@H]1CC[C@H]2[C@@H]3CC[C@H]4C[C@@H](OC(C)=O)CC[C@]4(C)[C@H]3CC[C@]12C)OC(C)=O (some centres not stated)
inactive: [1] 51.5% | [2] 40.9% | [3] 57.5% | [4] 53% | [5] -2.7% | [6] 44.2%

CC1(C)C2CC=C(/C=N\Nc3ccc([N+](=O)[O-])cc3[N+](=O)[O-])C1C2 (configuration not stated)
inactive: [1] -1.5% | [2] 1.95% | [3] -2.3% | [4] -3.35% | [5] -11.6% | [6] -12.1%

Clc1ccc(/C=C2\c3ccccc3-c3nc4ccccc4nc32)cc1
inactive: [1] -6.7% | [2] -8.05% | [3] -8.65% | [4] -13.4% | [5] -8.25% | [6] -21.9%

O=C1NC(=O)C(c2ccc(Cl)cc2)N1 (configuration not stated)
inactive: [1] 0% | [2] -10.8% | [3] -6.3% | [4] -5.3% | [5] -3.75% | [6] -15.2%

CC(=O)n1[nH]c(=O)c2ncccc2c1=O
inactive: [1] 2.75% | [2] 7.6% | [3] 9.45% | [4] -6.6% | [5] -8.45% | [6] 9%

Cn1cnc2c(Cl)ncnc21
inactive: [1] 12.9% | [2] 34.5% | [3] -20.9% | [4] -18.4% | [5] -0.55% | [6] 5.65%

O=C(O)/C=C\C(=O)Nc1ccccc1Cl
inactive: [1] -12.8% | [2] -9.95% | [3] 10.9% | [4] 6.85% | [5] 13.4% | [6] -10.8%

CC1(C)OC(CP(=O)(c2ccccc2)c2ccccc2)C(CP(=O)(c2ccccc2)c2ccccc2)O1 (configuration not stated)
inactive: [1] 23.1% | [2] 13.1% | [3] 15.4% | [4] 18.2% | [5] -2.2% | [6] 13.2%

O=C(Nc1cccc(O)c1)OC1CCCCC1
inactive: [1] 25.8% | [2] 6.05% | [3] 25.2% | [4] -18.1% | [5] 34% | [6] 24.4%
